Activity calls are given as the source filed them. The calls were made as follows: active = hit-call score of the fitted dose curve at least 0.9, where 1 is the maximum; inactive = score below 0.9.
Test: ATG_EGR_CIS: Attagene CIS-FACTORIAL HepG2 Assay for human Early Growth Response 1 (EGR1) (AID 2282938)
Details: HepG2 Attagene CIS-FACTORIAL EGR reporter mRNA; actives raise or lower the signal
Procedure: ATG_CIS is a cell-based, multiplexed-readout assay that uses HepG2, a human liver cell line, with measurements taken at 24 hours after chemical dosing in a 24-well plate.ATG_EGR_CIS is one of 52 assay component(s) measured or calculated from the ATG_CIS assay. It is designed to make measurements of mRNA induction, a form of inducible reporter, as detected with fluorescence intensity signals by Reverse transcription polymerase chain reaction (RT-PCR) and Capillary electrophoresis technology.Data from the assay component ATG_EGR_CIS was analyzed into 1 assay endpoint. This assay endpoint, ATG_EGR_CIS, was analyzed with bidirectional fitting relative to DMSO as the negative control and baseline of activity. Using a type of inducible reporter, measures of mRNA for gain or loss-of-signal activity can be used to understand the reporter gene at the transcription factor-level as they relate to the gene EGR1. Furthermore, this assay endpoint can be referred to as a primary readout, because this assay has produced multiple assay endpoints where this one serves a reporter gene function. To generalize the intended target to other relatable targets, this assay endpoint is annotated to the dna binding intended target family, where the subfamily is zinc finger.
Human liver HepG2 cells are transiently transfected with multiple reporter transcription units (MRTUs) in 6-well plates using FuGene 6 reagent (Roche; 3 ml FuGene/1 mg DNA). The MRTU constructs are regulated by a cis-regulating element (promoter). […] A major difference between the CIS and TRANS system is that in CIS activities of endogenous TFs are measured, whereas the TRANS assay evaluates changes in activities of exogenous, chimeric NR-Gal4 proteins. […] At the end of 24 hour incubation, total RNA was isolated using TriZol reagent (Invitrogen). The isolated RNA is then reverse-transcribed using oligo(dT) primer and Mo-MLV reverse transcriptase (Invitrogen) with DNAse I (Ambion) treatment for 30 min. The one-tenth of the produced cDNA was amplified by PCR using Taq DNA polymerase (Invitrogen) and two reporter sequence-specific primers. The PCR products were fluorescently labeled by primer extension with 6-arboxyfluorescein (6-FAM) 5'-labeled reporter sequence-specific primer (2 min at 95 C, 20 s at 68 C and 10 min at 72 C) and these products were digested with 5U of HpaI (New England Biolabs) for 2h at 37 C. The fragments were purified using Qiaquick PCR columns (Qiagen), analyzed on an ABI 3130xL genetic analyzer (Applied Biosystems) with peak positions identified by using a set of X-rhodamine (ROX)-labeled MapMarker1000 molecular weight standards (BioVentures). The raw capillary electrophoresis data was processed using Attagraph software (Attagene).

Row | SMILES | outcome | AC50
1 | CCCCOCC(C)O (stereo not given) | inactive | –
2 | CC(C)c1cccc(C(C)C)c1N | inactive | –
3 | Oc1ccc(-c2ccccc2)c(Cl)c1 | – | 53.9 µM (active)
4 | Nc1ccc(C(=O)OCCCOC(=O)c2ccc(N)cc2)cc1 | inactive | –
5 | C/C=C/C=C/CCCCCCCO | – | 100 µM (active)
6 | O=C(Cl)c1c(Cl)c(Cl)c(C(=O)Cl)c(Cl)c1Cl | inactive | –
7 | Cc1noc(NS(=O)(=O)c2ccc(N)cc2)c1C | inactive | –
8 | COC(C=C(C)CCC=C(C)C)OC | inactive | –
9 | CC1=CP(=O)(c2ccccc2)CC1 (stereo not given) | inactive | –
10 | O=C1CCCCCCCCCCC1 | inactive | –
11 | Cc1ccc2c(c1)CCCN2 | inactive | –
12 | CC(C)=NNC(N)=S | inactive | –
13 | Cc1cc(C)c(C=O)c(C)c1 | inactive | –
14 | CCC(C)(O)CCCC(C)C (stereo not given) | inactive | –
15 | CC/C=C\C/C=C\C/C=C\CCCCCCCC(=O)OC | inactive | –
16 | CCCCCCCOC(=O)c1ccc(O)cc1 | inactive | –
17 | C=CC(=O)OCCCCCCCCCC | inactive | –
18 | C=Cc1ccc(OC(C)=O)cc1 | inactive | –
19 | Nc1nc(N)nc(-c2ccccc2)n1 | inactive | –
20 | CC(C)C(=O)OCCc1ccccc1 | inactive | –

Row | SMILES | outcome | AC50
21 | CCCCCCOC(=O)CCCCC(=O)OCCCCCC | inactive | –
22 | CCCCOC(=O)CCC(C)=O | inactive | –
23 | O=S(=O)(O)c1ccc(N=Nc2c(O)ccc3ccccc23)cc1 | inactive | –
24 | CCCCCCO | inactive | –
25 | CC12CCC(CC1)C(C)(C)O2 | inactive | –
26 | CCCCCCC=O | inactive | –
27 | OCCCc1ccccc1 | inactive | –
28 | COC(=O)c1ccccc1C | inactive | –
29 | CCCSSCCC | inactive | –
30 | C[Si](C)(C)N[Si](C)(C)C | inactive | –
31 | NNS(=O)(=O)c1ccc(Oc2ccc(S(=O)(=O)NN)cc2)cc1 | inactive | –
32 | CCCCCCCCCCCC(C)=O | inactive | –
33 | CC1(C)C(=O)N(CO)C(=O)N1CO | inactive | –
34 | O=C(OCCc1ccccc1)c1ccccc1 | inactive | –
35 | C=Cc1cccc(C)c1 | inactive | –
36 | CC(C=O)c1ccccc1 (stereo not given) | inactive | –
37 | CN(C)Cc1cc(CN(C)C)c(O)c(CN(C)C)c1 | inactive | –
38 | Cc1ccccc1CCO | inactive | –
39 | CCOC(=O)CC(=O)c1ccccc1 | inactive | –
40 | Cc1ccc([N+](=O)[O-])cc1N | inactive | –

Source: PubChem BioAssay (EPA / NIEHS)
